Consider 58 molecules from PubChem BioAssay AID1851 (National Center for Advancing Translational Sciences (NCATS), 2009).

Where “and” joins values, the source holds several entries; their conditions need not be identical. Equal entries are not always repeated. Hit rate of the full screen: of about 16,000 compounds, about 5,700 (36%) were called active. Another 24% or so got no clear call; they are omitted. The call rests on the fitted dose curve; in most records, active means well fitted curve in the direction sought with a large enough effect; inconclusive means small, poorly fitted or top-dose-only effect, or effect the other way; inactive means no such curve, though single readings can be large or run the other way. This is one part of the list.
On the % scale 0 is the no-effect control and ±100 the full control effect.

This assay deals with Cytochrome P450 1A2 (Homo sapiens) (UniProt P05177). Nature of the assay: Cytochrome panel assay with activity outcomes. The following applies: recombinant CYP, pro-luciferin dealkylation, luminescence, p450-cyp1a2; series mostly up to 57.1 µM.
Chain of Cytochrome P450 1A2 (Homo sapiens) (P05177 whole entry, looked up): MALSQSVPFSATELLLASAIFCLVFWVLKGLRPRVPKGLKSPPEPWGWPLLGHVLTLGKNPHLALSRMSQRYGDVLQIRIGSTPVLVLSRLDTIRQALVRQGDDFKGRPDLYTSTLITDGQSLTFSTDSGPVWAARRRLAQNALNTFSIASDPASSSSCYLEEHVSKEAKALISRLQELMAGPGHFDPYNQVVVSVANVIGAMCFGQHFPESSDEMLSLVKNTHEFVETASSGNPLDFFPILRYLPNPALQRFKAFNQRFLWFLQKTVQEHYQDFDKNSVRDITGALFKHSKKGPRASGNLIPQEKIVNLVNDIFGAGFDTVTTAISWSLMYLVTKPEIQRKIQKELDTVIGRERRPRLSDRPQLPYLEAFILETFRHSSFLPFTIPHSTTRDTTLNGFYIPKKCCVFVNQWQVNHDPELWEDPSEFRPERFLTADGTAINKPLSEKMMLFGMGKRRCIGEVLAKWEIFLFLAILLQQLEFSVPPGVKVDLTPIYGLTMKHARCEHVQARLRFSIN
What is called AC50 is the midpoint of the concentration-response curve, whichever way the signal moves. With `CC1CN(C(=O)CN2C(=O)NC3(CCCCCC3)C2=O)CC(C)O1` (stereo not drawn), the AC50 result was “inactive”.
Take `Cc1ccc(/C=C/c2nnc(-c3cccs3)o2)cc1`: the AC50 was 8.91 µM (active).
Consider `COCCNc1ncnc2ccc(-c3cccc(NS(C)(=O)=O)c3)cc12`, for which the AC50 is 0.794 µM (active).
Same read-out and setting: in the case of `CCOC(=O)Cc1c(C)nc2c(C#N)c[nH]n2c1=O` it was “inactive”; in that of `CCSC(N)=Nc1ccc(C(F)(F)F)cc1`, 2.51 µM (active).
As for `COc1ccc(NC(=O)C(F)(F)F)cc1OC`, the AC50 was 12.6 µM (active).
The same measure, in the same setting: in the case of `COc1cccc(-c2ccc3ncnc(NCc4cnc(C)cn4)c3c2)c1` it was 2.51 µM (active).
Consider `COc1cc(-c2[o+]c3cc(O)cc(O)c3cc2O)cc(O)c1O`, for which the activity, negative = inhibition was -19.9% [at 2.29 µM] (inactive).
Regarding `O=C(O)c1cccnc1SCC(=O)N1CCCCCC1`, the AC50 result is “inactive”.
Same read-out and setting: in the case of `Cn1c([N+](=O)[O-])cnc1COC(N)=O` it was “inactive”; in that of `CN(CC(=O)Nc1ccc(F)c(F)c1)S(=O)(=O)c1cccc2nsnc12`, 15.8 µM (active); in that of `COc1ccc(-c2nc3cnc(N4CCN(C)CC4)nc3n(CCc3ccccc3)c2=O)cc1`, “inactive”.
On the same count and under the same terms, the same measure for `CCc1c(C)nc2ccc(Br)cc2c1Cl`: 0.316 µM (active); for `COCC(=O)N1CCC2(CC1)CCN(C(=O)Nc1cccc(F)c1)CC2`: “inactive”; for `COc1ccc2[nH]cc(CCNc3ncnc4ccc(-c5cccc(C#N)c5)cc34)c2c1`: 2.51 µM (active).
Turning to `Cc1ccc(S(=O)(=O)N[C@H]2COC(=O)CC=C[C@@H](C)[C@H]3C=C[C@H](O)[C@@H](COC(=O)CC=C[C@H]2C)O3)cc1`, the activity, negative = inhibition is -8.39% [at 11.4 µM] (inactive) and -5.02% [at 11.4 µM] (inactive).
Turning to `Cc1ccc(OC(=O)c2oc3ccc(F)cc3c2C)c(C)c1`, the AC50 was 2.51 µM (active).
On to `Nc1nc2c(nc(Br)n2[C@@H]2O[C@H]3COP(=O)(O)O[C@@H]3[C@H]2O)c(=O)[nH]1`, for which the AC50 result was “inactive”.
The same measure, in the same setting: the same measure for `CCOC(=O)c1oc2ccccc2c1NC(=O)c1ccc2c(c1)OCO2`: 1 µM (active); for `COc1cccc(-c2ccc3ncnc(N4CCOCC4)c3c2)c1`: 1 µM (active); for `COc1cccc(-c2cncnc2NCc2ccccc2)c1`: 5.01 µM (active).
Turning to `CN(C)c1nc(C#N)nc(N2CCOCC2)n1`, the AC50 was 1.58 µM (active).
Take `N[C@H](C(=O)N[C@@H]1C(=O)N2C(C(=O)O)=C(Cl)CS[C@@H]12)c1ccccc1`: the AC50 entry was “inactive”.
Same read-out and setting: the same measure for `COC(=O)c1ccc(CSc2nc3cc(Cl)ccc3s2)o1`: 2 µM (active); for `CCOc1cc(/C=C2/SC(=O)N(CC(=O)N3CCc4ccccc4C3)C2=O)ccc1OCC(=O)O`: “inactive”; for `COc1ccccc1CN1CCCC2(CCN(C(=O)c3ccco3)CC2)C1`: “inactive”.
`CN(C)c1ncc2nc(-c3cc(F)cc(F)c3)c(=O)n(Cc3ccc(F)cc3)c2n1`: the AC50 result is “inactive”.
On the same count and under the same terms, the same measure for `O=C(O)c1cc(S(=O)(=O)NCC2CCCO2)ccc1Cl` (stereo not drawn): “inactive”.
For the molecule `CS(=O)(=O)N1CCC2(CC1)CN(C(=O)Nc1cccc(C#N)c1)C2`, the AC50 entry was “inactive”.
Consider `C[C@@]12CCC(=O)C=C1CC[C@H]1[C@@H]2[C@@H](O)C[C@]2(C)[C@@H]1CC[C@@]2(O)C(=O)CO`, for which the activity, negative = inhibition was -23.6% [at 11.4 µM] (inactive).
As to `COC(=O)C/C=C\[C@@H](C)[C@@H](/C=N\OC[C@@H](O)COCc1ccco1)NS(=O)(=O)c1ccc(C)cc1`, the activity, negative = inhibition was 3.98% [at 11.4 µM] (inactive).
For `C[C@@](N)(/C=C\c1ccccc1)C(=O)O`, the activity, negative = inhibition was -17.1% [at 11.4 µM] (inactive).
With `Cc1ccc(Cl)c(Nc2ccccc2C(=O)O)c1Cl`, the AC50 result was “inactive”.
Regarding `COc1ccc2cc3[n+](cc2c1OC)CCc1cc2c(cc1-3)OCO2`, the AC50 is 5.01 µM (active).
In the case of `C=CC[C@@H](C(=O)O)c1ccccc1`, the activity, negative = inhibition is 0.428% [at 11.4 µM] (inactive).
Regarding `NCc1ccc(S(N)(=O)=O)cc1`, the activity, negative = inhibition was -4.42% [at 25.6 µM] (inactive).
For `Nc1ccc(S(=O)(=O)Nc2ccccn2)cc1`, the activity, negative = inhibition is -9.64% [at 25.6 µM] (inactive).
As for `O=C(O)c1ccc(NS(=O)(=O)Cc2ccccc2)cc1`, the activity, negative = inhibition was -12.1% [at 11.4 µM] (inactive).
Regarding `Cc1ccccc1-c1nc(-c2ccc(NC(=O)c3cccs3)cc2)no1`, the AC50 was 14.1 µM (active).
Same read-out and setting: the same measure for `CN1CCC2(CC1)CCN(S(=O)(=O)c1ccccc1)CC2`: “inactive”.
As to `CCCCCCCCC(=O)N/N=C/c1cccc(Br)c1`, the AC50 is 0.891 µM (active).
As to `COc1ccccc1NC(=O)c1sc2ncn(Cc3ccccc3C)c(=O)c2c1C`, the AC50 was 3.16 µM (active).
`CCCN(CCC)C(=O)[C@@H](CCC(=O)O)NC(=O)c1ccccc1`: the AC50 entry was “inactive”.
On to `CCNc1nc(NCC)nc(N(C)N)n1`, for which the half-maximal activity concentration (AC50) is 0.708 µM (active).
On to `CCOc1ccc(N=C2NC(=O)C(CC(=O)O)S2)cc1` (stereo not drawn), for which the AC50 entry was “inactive”.
On the same count and under the same terms, the same measure for `Fc1ccc2nc(Nc3nc4c(s3)CCCC4)sc2c1`: 1.58 µM (active).
For the molecule `CN(C)c1ccc(-c2nc(Nc3ccncc3)c3ccccc3n2)cc1`, the AC50 was 0.501 µM (active).
Same read-out and setting: the same measure for `COc1ncc2nc(-c3cccs3)c(=O)n(-c3ccccc3)c2n1`: 2 µM (active); for `Clc1cccc(CSc2nnc(-c3sccc3-n3cccc3)o2)c1`: 2.51 µM (active); for `COc1ccccc1CNc1ncnc2ccc(-c3cccc(C#N)c3)cc12`: 0.251 µM (active).
Still for that read-out and setting: the same measure for `COCCn1nc2cc(C(=O)NCC34CC5CC(CC(C5)C3)C4)ccc2c1OC`: “inactive”.
Regarding `Cc1nc2cnc(Oc3ccccc3)nc2n(C)c1=O`, the AC50 is 12.6 µM (active).
`CN1CCc2c(sc3c2c(=O)n(-c2ccccc2)c2nncn32)C1`: the AC50 entry was “inactive”.
Same read-out and setting: the same measure for `Nc1nonc1-c1nc2ccccc2n1Cc1ccc(F)cc1Cl`: 0.2 µM (active).
The same measure, in the same setting: in the case of `CN(C)C(=O)c1ccc(-c2nccc(NCc3cccnc3)n2)cc1` it was 15.8 µM (active); in that of `COc1ccc(-n2c(=O)c(-c3cccs3)nc3cnc(Nc4cccc(OC)c4)nc32)cc1`, “inactive”.
Same read-out and setting: the same measure for `CCOc1ccccc1OCCOc1ccc(F)cc1`: 2.82 µM (active).
For the molecule `C[N+](C)(C)c1ccc([C@H](N)C(=O)O)cc1`, the activity, negative = inhibition was -19.7% [at 11.4 µM] (inactive).
